From PubChem
PTHR1 agonist: qHTS for PTHR1 Agonists: Primary Screen | Parathyroid hormone/parathyroid hormone-related peptide receptor (Homo sapiens), Q03431 | HEK293 GP2 PTHR1 cells, GloSensor cAMP luminescence, 1 h | Potency, µM (highest dose often 115 µM), for inactives: top-dose activation, most hits filed as activators | AID 743266, 2014 | hit rate 0.075% among 410,000; also: nearly all actives have a fitted effect of over 55% in size
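HEK-293-derived GP2 cells expressing PTHR1 and a GloSensor cAMP reporter, 3,000/well, plated overnight, given luciferin plus IBMX (each 0.5 mM as added) for 1 h at 37 °C, then compound for 1 h at 37 °C. Luminescence was read after 15 min at room temperature.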
RGS4 inh: Inhibitors of Regulator of G Protein Signaling (RGS) 4: qHTS. Regulator of G-protein signaling 4 (Homo sapiens), P49798. Transcreener GDP fluorescence polarization, RGS4-accelerated GTP hydrolysis. Potency, µM (highest dose often 114 µM), without a hit: at the top dose activity change, negative = inhibition, actives largely listed as inhibitors. hit rate 0.039% among 390,000. AID 504845, 2011; also: % is scaled to controls: 0 for no effect and ±100 for the full control effect; nearly all actives have a fitted effect of over 75% in size
Target sequence (P49798 whole entry, looked up): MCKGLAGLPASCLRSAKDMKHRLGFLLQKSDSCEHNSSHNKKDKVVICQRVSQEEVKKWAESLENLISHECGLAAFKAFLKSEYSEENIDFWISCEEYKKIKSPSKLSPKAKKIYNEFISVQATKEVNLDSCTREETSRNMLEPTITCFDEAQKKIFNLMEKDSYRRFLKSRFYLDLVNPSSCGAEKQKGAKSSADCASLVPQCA
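MLSMR compounds (23 nl, pin-transferred) preincubated 10 min at room temperature with a 500nM (2x) first reagent, then RGS4 at 900nM (2x) plus Transcreener GDP mix added; fluorescence polarization (620/688 nm) read before and after 90 min at 30 °C.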
GLP1R inv ag: qHTS of GLP-1 Receptor Inverse Agonists (Inhibition Mode); hit rate 1.6% among 410,000; Potency, µM (top dose mostly 38.3 µM), inactives show at the highest dose activity change, negative = inhibition, most hits filed as inhibitors; HEK293 GLP-1R CRE-luciferase, luminescence, 24 h; GLP-1R form is constitutively active; Glucagon-like peptide 1 receptor (Homo sapiens), P43220; also: % is scaled to controls: 0 for no effect and ±100 for the full control effect; nearly all actives have a fitted effect of over 55% in size
Target sequence (P43220 whole entry, looked up): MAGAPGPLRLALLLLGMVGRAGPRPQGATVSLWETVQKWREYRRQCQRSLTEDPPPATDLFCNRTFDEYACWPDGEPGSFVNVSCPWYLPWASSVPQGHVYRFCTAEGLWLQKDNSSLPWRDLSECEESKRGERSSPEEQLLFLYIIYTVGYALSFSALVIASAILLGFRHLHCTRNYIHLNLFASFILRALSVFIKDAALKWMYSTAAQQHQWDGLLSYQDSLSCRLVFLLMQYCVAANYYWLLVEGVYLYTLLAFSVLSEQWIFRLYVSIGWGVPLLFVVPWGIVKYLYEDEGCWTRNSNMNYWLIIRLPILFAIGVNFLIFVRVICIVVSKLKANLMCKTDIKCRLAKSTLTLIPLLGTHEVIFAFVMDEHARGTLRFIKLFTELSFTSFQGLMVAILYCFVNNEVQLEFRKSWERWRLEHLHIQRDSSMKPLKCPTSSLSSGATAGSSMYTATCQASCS
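Cells are plated, allowed 12 hours at 37 deg C, then treated with compounds for 24 hr before luciferase detection reagent is added and luminescence is read after 12 min at room temperature. The HEK293 line carries constitutively active GLP-1R with a cAMP-responsive reporter.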
GLP1R ag: qHTS of GLP-1 Receptor Agonists; hit rate 0.007% among 380,000; Potency, µM (titrated, usually from 45.6 µM), for inactives: at the top dose activation, hits mostly activators; Glucagon-like peptide 1 receptor (Homo sapiens), P43220; HEK293 GLP-1R CRE-luciferase, luminescence, 4-6 h; cells express a hypersensitive GLP-1R form; AID 624172, 2012; also: % of control where 0% means no effect
HEK293 tox: qHTS of GLP-1 Receptor Inverse Agonists: Cytotox Screen | HEK293 cAMP-luciferase reporter cells, luminescence, 24 h | Potency, µM (top dose mostly 38.3 µM), for the others: at the top dose activity change, negative = inhibition, hits mostly inhibitors | hit rate 0.13% among 410,000;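 also: loss of luciferase light is scored as toxicity; % is scaled to controls: 0 for no effect and ±100 for the full control effect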
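MLSMR compounds, 24 hr on cells at 37 deg C/5% CO2; luminescence after luciferase reagent (12 min RT). Inhibition counted as the undesired cytotoxic outcome.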
An asterisk follows results filed as active; [ ] = dose if it differs, or a comment. Most compounds without a hit are left out; they make up all but 1.7% or so of the library. Calls follow the shape of the dose curve; as a rule, active = well fitted curve in the direction sought with a large enough effect; inconclusive = small, poorly fitted or top-dose-only effect, or another doubt; inactive = no such curve, though single readings can be large; an effect the other way counts as inactive or inconclusive. Potency is read from the fitted curve at half-maximal effect.

Screening CCc1ccc(N2CCn3c2nc2c3c(=O)n(CCCc3ccccc3)c(=O)n2C)cc1 returned PTHR1 agonist -12%, RGS4 inh 4%, GLP1R inv ag 11% and HEK293 tox 24%.
CCCCC(O)(c1ccc(F)cc1)C(CN1CCOCC1)c1ccc(Cl)cc1 (stereo not given) was read as PTHR1 agonist -4%, RGS4 inh 21%, GLP1R inv ag 2.8µM*, GLP1R ag -1% and HEK293 tox -17%.
`Cc1ccc(S(=O)(=O)CC(=O)N(CCCN2CCOCC2)c2nc3c(F)cccc3s2)cc1` gave PTHR1 agonist -3%, RGS4 inh 7%, GLP1R inv ag 37%, GLP1R ag 0% and HEK293 tox -18%.
`CC(C)c1ccc(Nc2nc(NCc3ccco3)nc(N3CCOCC3)n2)cc1` gave PTHR1 agonist inactive, RGS4 inh -31%, GLP1R inv ag 2.2µM*, GLP1R ag 9% and HEK293 tox -9%.
`Cc1ccccc1[C@@]1(C)ON(c2ccccc2C(F)(F)F)C1=O` gave PTHR1 agonist -33%, RGS4 inh inconclusive, GLP1R inv ag 11µM*, GLP1R ag -2% and HEK293 tox -48%.
`O=C(O)COc1ccccc1/C=N/NC(=O)c1cc2ccccc2cc1O` gave PTHR1 agonist 25µM*, RGS4 inh 0%[11.4 µM], GLP1R inv ag -6%, GLP1R ag -1% and HEK293 tox -7%.
O=C(Cn1ccn(-c2ccc(F)c(F)c2)c(=O)c1=O)NCc1ccccc1 was read as PTHR1 agonist inactive, RGS4 inh -1%, GLP1R inv ag -8% and HEK293 tox -4%.
Cc1oc2ccc(O)c(CN(C)Cc3ccccc3)c2c1C(=O)Nc1cccc(C(F)(F)F)c1 was read as PTHR1 agonist -83%, RGS4 inh -14%, GLP1R inv ag inconclusive and HEK293 tox inconclusive.
CCN(CC)C(=O)c1sc2c(c1C)c(=O)n(-c1ccc(Cl)c(Cl)c1)c(=O)n2CC(=O)Nc1cccc(OC)c1 was read as PTHR1 agonist 20%, RGS4 inh 2%, GLP1R inv ag 1% and HEK293 tox -13%.
Screening CCc1cccc(C)c1NC(=O)Cn1c(=O)n(-c2ccc(C)cc2)c(=O)c2c1cnn2C returned PTHR1 agonist -9%, RGS4 inh -5%, GLP1R inv ag 4% and HEK293 tox 1%.
O=[N+]([O-])c1cc(C(F)(F)F)ccc1NCCNC(=S)Nc1ccc(Cl)cc1 was read as PTHR1 agonist -22%, RGS4 inh -4%, GLP1R inv ag 11µM*, GLP1R ag -6% and HEK293 tox -57%.
Screening COc1ccccc1C(=O)NC(=O)COC(=O)c1ccc(Br)o1 returned PTHR1 agonist -3%, RGS4 inh 10%, GLP1R inv ag 18%, GLP1R ag -22% and HEK293 tox -5%.
`COc1cc(C)cc2oc(=O)c(CC(=O)N3CCN(C(=O)C4COc5ccccc5O4)CC3)c(C)c12` (stereo not given) gave PTHR1 agonist -16%, RGS4 inh -33%[56.9 µM], GLP1R inv ag 10µM*, GLP1R ag -6% and HEK293 tox -16%.
For O=C(NCCN1CCN(c2ccccc2)CC1)Nc1cccc(Cl)c1 the results were PTHR1 agonist -10%, RGS4 inh inconclusive, GLP1R inv ag 2.5µM*, GLP1R ag 23% and HEK293 tox -19%.
CC(C)/C=N/Nc1nc(-c2ccc(Br)cc2)cs1 was read as PTHR1 agonist -58%, RGS4 inh -33%, GLP1R inv ag 5.6µM*, GLP1R ag -5% and HEK293 tox -6%.
`CSc1ccc(CN2CCC(C)(Oc3ccc(-n4ccnc4)cc3)C2)cc1` (stereo not given) gave PTHR1 agonist -49%, GLP1R inv ag inconclusive, GLP1R ag 1% and HEK293 tox 2%.
CCCCCCC/C=C\CCCCCCCCC(=O)O was read as RGS4 inh 24µM*.
NC(=S)NN=C1CCCCCCCCC1 was read as PTHR1 agonist -24%, RGS4 inh inconclusive, GLP1R inv ag 2.8µM*, GLP1R ag 12% and HEK293 tox 4.5µM*.
`Cc1ccc(Cn2c(=O)n(-c3cccc(C(F)(F)F)c3)c(=O)c3c(C)c(C)sc32)c(C)c1` gave PTHR1 agonist inactive, RGS4 inh 19%, GLP1R inv ag 1% and HEK293 tox -11%.
Screening O=C(c1ccc(Cl)c(Cl)c1)N(Cc1ccco1)c1ccc(O)cc1 returned PTHR1 agonist -32%[57.5 µM], RGS4 inh -33%, GLP1R inv ag 11µM*, GLP1R ag 2% and HEK293 tox -3%.
Screening CCCCNCCOCCSc1ccc(Cl)cc1 returned PTHR1 agonist -12%[57.5 µM], RGS4 inh -6%, GLP1R inv ag -28%, GLP1R ag -4% and HEK293 tox -5%.
`CCC(C)(C)NC(=O)C(c1ccc(F)cc1)N(Cc1ccc(OC)cc1)C(=O)c1cnccn1` (stereo not given) gave PTHR1 agonist inactive, RGS4 inh -15%, GLP1R inv ag -8%[7.66 µM], GLP1R ag 10% and HEK293 tox 0%[7.66 µM].
`CCCCCCSc1cccc(-c2nc3cc(C)ccn3c2NCc2ccccc2)c1` gave PTHR1 agonist -25%, RGS4 inh 19%, GLP1R inv ag 5µM*, GLP1R ag 0% and HEK293 tox inconclusive.
Cc1ccc(N2CCN(CC(O)COc3cccc4ccccc34)CC2)cc1 (stereo not given) was read as PTHR1 agonist -26%, RGS4 inh 4%, GLP1R inv ag 11µM*, GLP1R ag -6% and HEK293 tox inconclusive.
For CC(NCc1cccc(OCc2ccccc2)c1)C(O)c1ccccc1 (stereo not given) the results were PTHR1 agonist -22%, RGS4 inh 13%, GLP1R inv ag 8.9µM*, GLP1R ag 22% and HEK293 tox inconclusive.
NCCO was read as GLP1R ag -2%[96 µM].
